A selection: hits, their analogues and other compounds. The true share with any hit is near 1.7%.
EBV gp42 block = inhibitors of Epstein-Barr virus glycoprotein 42 | AID 1085 | Q1HVG2 | Fluorescence polarization binding assay, mP read-out | actives 0.42% (n = 220,000) | inhibition, % (tested at 21.74 µM); in the data active means inhibition above about 50%
eIF4E 4G PPI = eIF4E/eIF4G interaction inhibition in translation initiation. actives 0.37% (n = 220,000). TR-FRET eIF4E-eIF4GI(517-606) binding, 2 h. inhibition, % at 21.7 µM;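 active means inhibition above about 30%, limit read from the data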
Target sequence (P63073 whole entry, looked up): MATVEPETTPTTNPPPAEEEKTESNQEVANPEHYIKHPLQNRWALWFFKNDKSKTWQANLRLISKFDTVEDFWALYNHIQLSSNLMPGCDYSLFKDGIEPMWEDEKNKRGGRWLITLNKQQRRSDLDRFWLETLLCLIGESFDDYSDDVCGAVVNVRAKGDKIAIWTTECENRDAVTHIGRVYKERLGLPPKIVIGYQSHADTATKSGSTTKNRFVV
Target sequence (Q04637 whole entry, looked up): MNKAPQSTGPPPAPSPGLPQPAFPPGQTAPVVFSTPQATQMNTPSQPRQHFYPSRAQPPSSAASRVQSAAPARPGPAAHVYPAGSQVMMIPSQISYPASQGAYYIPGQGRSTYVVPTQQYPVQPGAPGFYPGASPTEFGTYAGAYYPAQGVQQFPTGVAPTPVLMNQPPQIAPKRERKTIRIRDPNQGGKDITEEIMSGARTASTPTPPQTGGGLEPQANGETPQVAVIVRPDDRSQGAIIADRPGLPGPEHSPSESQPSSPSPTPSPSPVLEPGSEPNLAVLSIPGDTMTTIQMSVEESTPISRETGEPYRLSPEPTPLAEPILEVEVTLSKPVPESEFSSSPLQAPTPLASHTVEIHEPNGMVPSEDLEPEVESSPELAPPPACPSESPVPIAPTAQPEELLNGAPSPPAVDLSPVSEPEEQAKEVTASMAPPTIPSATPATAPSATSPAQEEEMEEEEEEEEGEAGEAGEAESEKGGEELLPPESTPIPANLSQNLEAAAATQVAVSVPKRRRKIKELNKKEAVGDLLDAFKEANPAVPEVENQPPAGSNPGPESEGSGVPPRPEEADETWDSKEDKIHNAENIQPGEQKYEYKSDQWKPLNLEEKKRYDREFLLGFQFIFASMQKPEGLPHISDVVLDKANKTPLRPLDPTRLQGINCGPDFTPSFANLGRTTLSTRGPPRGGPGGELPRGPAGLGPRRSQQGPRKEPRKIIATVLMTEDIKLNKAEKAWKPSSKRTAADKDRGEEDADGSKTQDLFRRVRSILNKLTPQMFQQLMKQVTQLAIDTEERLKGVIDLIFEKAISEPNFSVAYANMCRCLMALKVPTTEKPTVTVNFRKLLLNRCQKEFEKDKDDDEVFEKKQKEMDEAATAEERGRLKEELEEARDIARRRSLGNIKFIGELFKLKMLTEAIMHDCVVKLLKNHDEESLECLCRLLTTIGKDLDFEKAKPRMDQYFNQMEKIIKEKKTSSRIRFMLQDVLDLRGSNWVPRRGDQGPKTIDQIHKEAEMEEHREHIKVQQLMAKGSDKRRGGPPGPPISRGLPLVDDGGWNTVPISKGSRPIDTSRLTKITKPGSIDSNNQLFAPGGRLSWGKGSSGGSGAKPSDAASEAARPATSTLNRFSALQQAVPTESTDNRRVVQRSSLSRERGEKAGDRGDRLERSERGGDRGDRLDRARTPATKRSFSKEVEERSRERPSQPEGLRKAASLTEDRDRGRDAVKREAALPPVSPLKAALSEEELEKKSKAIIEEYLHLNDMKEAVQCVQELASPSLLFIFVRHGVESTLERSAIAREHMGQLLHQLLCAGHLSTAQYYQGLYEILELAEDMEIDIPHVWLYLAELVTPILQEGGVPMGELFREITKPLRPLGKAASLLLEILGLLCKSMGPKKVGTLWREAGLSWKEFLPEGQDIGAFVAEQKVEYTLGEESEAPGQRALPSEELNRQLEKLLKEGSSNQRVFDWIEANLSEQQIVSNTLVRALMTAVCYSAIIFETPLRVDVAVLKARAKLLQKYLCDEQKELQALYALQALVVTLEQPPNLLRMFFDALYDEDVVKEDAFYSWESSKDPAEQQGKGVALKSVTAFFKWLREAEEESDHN
PABP FP inh = PABP-poly(A) binding inhibition | P11940 | PABP-poly(A) RNA binding, fluorescence polarization | calls only at 35 µM | actives 1% (n = 290,000);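 further: calls also rest on retests at 20 µM and on dose response follow-up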
MLLE-PAM2 inh = blocks PAM2 peptide binding to the PABP1 MLLE domain; P11940; GST-MLLE / FITC-PAM2 fluorescence polarization; inhibition, % at 20 µM; actives 0.36% (n = 360,000); in the data active means inhibition above about 35%, passing the limit was not always enough
eIF4H inh = inhibitors of RNA binding by human eIF4H | Q15056 | eIF4H fluorescence polarization binding assay | inhibition, % at 35 µM | actives 0.94% (n = 290,000);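 further: calls also rest on retests at 20 µM and on dose response follow-up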
Numbers stand for hits; . = inactive; ? = inconclusive; / = not tested or not shown; + = active, no number; [ ] = another dose, or the depositor's remark. Unless noted, how the calls were made is not given here.

SMILES	EBV gp42 block	eIF4E 4G PPI	PABP FP inh	MLLE-PAM2 inh	eIF4H inh
CC1CCCCC1NC(=O)CSc1nnc(-c2ccco2)n1N (configuration not stated)	/	/	/	.	/
O=S(=O)(NC(=S)c1ccccc1)c1ccccc1	/	/	/	46	/
CC(C)C1Nc2ccc(C(=O)O)cc2C2C=CCC21 (configuration not stated)	.	.	.	.	96
CC1OC(Oc2c(-c3cc(O)c(O)c(O)c3)oc3cc(O)cc(O)c3c2=O)C(O)C(O)C1O (configuration not stated)	.	.	.	.	.
Cc1ccc(S(=O)(=O)CC(=O)Nc2nnc(C(C)(C)C)s2)cc1	/	/	.	37.6	.
COc1cccc(OC)c1C(=O)Nc1ccc(C(=O)c2ccncc2)cc1	/	/	/	.	/
CC(=O)Nc1ccc(N2CCCCC2)c(C(=O)Nc2cccc(C)c2)c1	.	43.2	.	.	.
COc1ccc([N+](=O)[O-])cc1N(CC(O)CN1CCCCC1)S(=O)(=O)c1ccc(C)cc1 (configuration not stated)	.	.	+	.	112
COc1ccc(-c2nc(-c3ccccc3)nc(N3CCN(C)CC3)c2C#N)cc1	.	.	.	.	.
Cc1cc(C)cc(-n2c(C)nc3cc(C(=O)O)ccc32)c1	.	.	?	.	.
N#C/C(=N\Nc1ccc(S(=O)(=O)N2CCCCCC2)cc1)C(N)=S	.	.	.	42	.
CSc1nc(NCCOCCO)c2sc3nc(-c4ccco4)c4c(c3c2n1)CCC4	.	.	+	.	94
COC(=O)/C=C1\S/C(=N/N=C/c2ccco2)NC1=O	.	.	+	.	60.8
CC(=O)[C@H]1[C@@H]2C(=O)N(c3cccc(Cl)c3)C(=O)[C@@H]2[C@H]2c3ccccc3C=CN21	.	.	+	.	.
COc1ccc(Cc2nc3ccc(C(=O)NC(C)c4cn(C)nc4C)cc3o2)cc1 (configuration not stated)	/	/	.	.	.
Cc1ccc(C(=O)N2CCN(S(=O)(=O)c3ccccc3[N+](=O)[O-])CC2)o1	.	.	.	.	51.2
COC(=O)C1(C)NC(c2ccc(O)cc2)C2C(=O)N(c3ccc(C)cc3)C(=O)C21 (configuration not stated)	/	/	.	.	.
O=C(/C=C/c1ccco1)Nc1cccc(NC(=O)/C=C/c2ccco2)n1	.	.	.	.	?
COc1ccc(NC(=O)c2noc3c2CCC3)cc1	.	.	+	.	107
Cc1cc(C)nc(SCC(=O)O)n1	.	.	.	.	.
CN(C)c1ccc(/C=N/NC(=O)c2cnc3ccccc3c2)cc1	76	.	?	.	?
COc1cc(C(=O)NC2=NCCS2)cc(OC)c1OC	.	.	.	.	.
O=C(N/N=C/c1cc(Br)c(O)c(Br)c1O)c1ccc2c(c1)OCCO2	/	/	.	.	54.0
C[C@H](CO)N1C[C@H](C)[C@@H](CN(C)C)Oc2c(NS(=O)(=O)c3cn(C)cn3)cccc2C1=O	/	/	/	.	/
CCCS(=O)(=O)NC(=O)C1(C)CCN(C(=O)c2cc(C)oc2C)C1 (configuration not stated)	/	/	/	.	/
SMILES	EBV gp42 block	eIF4E 4G PPI	PABP FP inh	MLLE-PAM2 inh	eIF4H inh
CC1=C(C#N)C(=O)NC(=O)/C1=C\c1ccc(-c2cc(C)c(C)cc2[N+](=O)[O-])o1	.	48	?	.	?
CCOc1ccc(-c2ccc(/C=C3/C(=N)N4C(C)=CSC4=NC3=O)o2)c([N+](=O)[O-])c1	.	.	+	.	79.6
COCCCNC(=O)CC1Oc2ccccc2NC1=O (configuration not stated)	.	.	.	.	.
COc1ccc2cc(C#N)c(NC(C)C)nc2c1	.	.	.	.	.
CC(=O)Nc1ccc(OCCCNC(=O)c2c(-c3ccccc3)noc2C)cc1	.	35.3	.	.	.
COc1ccccc1NC(=O)CCN1CC(C)OC(C)C1 (configuration not stated)	.	.	+	.	.
Cc1cc(NC(=O)CN2C(=O)NC3(CCCCCC3)C2=O)ccc1Br	/	/	/	.	/

Screening results: PubChem BioAssay, several laboratories
